Source: PubChem BioAssay
Activity calls are given as the source filed them.

Legend:
[1] = system: Plasmodium falciparum Sir2 (PF13_0152, Sir2A); assay: Plasmodium falciparum Sir2A binding compounds – biochemical, small-molecule microarray, 635 nm fluorescence, primary screen (AID 1098); details: fluorescence 635 nm, higher = more signal;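 also: score merges spot fluorescence intensity with its signal-to-noise ratio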
[2] = probe aDKK1 binding to arrayed compounds – biochemical, biotinylated probe, 635/667 nm fluorescence, primary screen (AID 1099); details: small-molecule microarray, higher = more signal;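 also: score merges 667nm spot fluorescence with signal to noise across triplicate slides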
[3] = probe aCHRDL2 binding to arrayed compounds – biochemical, biotinylated probe, 635/667 nm fluorescence, primary screen (AID 1100); details: small-molecule microarray, higher = more signal
[4] = change in splice reporter luminescence, either direction, cell-based, HEK293, spliceosome inhibition project, primary screen (AID 1101); details: HEK293 splicing luciferase reporter, 24 h, higher = more signal, called active from +8 up or from −8 down;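 also: HEK293 cells carrying a splicing-competent luciferase reporter gene; test concentration not given here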
[5] = biological target: Fibroblast growth factor 10 (Homo sapiens) (UniProt O15520); assay: compounds binding fibroblast growth factor 10 – biochemical, small-molecule microarray, 635 nm fluorescence, primary screen (AID 1102); details: FGF10 binding, fluorescence 635 nm, higher = more signal
[6] = system: glycogen synthase kinase-3 (GSK3A per assay name; protocol says GSK3B); assay: compounds binding glycogen synthase kinase-3 – biochemical, small-molecule microarray, 635 nm fluorescence, GSK3A, primary screen (AID 1103); details: fluorescence 635 nm, higher = more signal; also: the record names both GSK3A and GSK3B
[7] = biological target: Epidermal growth factor receptor (Homo sapiens) (UniProt P00533); assay: compounds binding epidermal growth factor receptor – biochemical, small-molecule microarray, 635 nm fluorescence, primary screen (AID 1104); details: EGFR binding, higher = more signal;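 also: score merges 667 nm emission intensity with spot signal to noise over triplicate slides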
[8] = biological target: Follistatin-related protein 3 (Homo sapiens) (UniProt O95633); assay: compounds binding follistatin-related protein 3 – biochemical, small-molecule microarray, 635 nm fluorescence, primary screen (AID 1105); details: FSTL3 binding, higher = more signal;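 also: score merges emission near 667 nm and signal to noise per printed spot across three slides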
[9] = biological target: Dickkopf-related protein 1 (Homo sapiens) (UniProt O94907); assay: small molecules binding DKK1 protein – biochemical, small-molecule microarray, 635 nm fluorescence scan, primary screen (AID 1106); details: higher = more signal;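 also: score merges emission near 667 nm with signal to noise over three replicate slides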
[10] = system: Inhibin beta A chain (activin A); assay: small molecules binding activin A – biochemical, small-molecule microarray, 635 nm fluorescence scan, primary screen (AID 1107); details: INHBA, higher = more signal;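 also: mouse activin A protein probed at 4.33 µg/mL on printed slides; score merges bound-protein fluorescence near 667 nm with spot signal-to-noise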
[11] = system: Human papillomavirus type 1a protein E7 (residues 44-93); assay: small molecules binding HPV E7 44-93 – biochemical, small-molecule microarray, residues 44-93, 635 nm fluorescence, primary screen (AID 1108); details: fluorescence 635 nm, higher = more signal;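 also: E7 fragment applied at 1 µg/mL in TBST for 1 h at 4 C; score combines spot fluorescence with its signal to noise ratio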
[12] = hepatitis C replication reporter changes, two-sided – Huh7 cells, luciferase reporter, HCV replication inhibitor project, primary screen (AID 1109); details: Huh7 HCV replicon luciferase reporter, 48 h; higher = more signal;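 also: huh7 hepatoma cells harbouring a luciferase neomycin HCV replicon reporter; luciferase luminescence as measure of HCV replicon replication; test concentration not given here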
[13] = biological target: Left-right determination factor 2 (Homo sapiens) (UniProt O00292); assay: small molecules binding LEFTY2 protein – biochemical, small-molecule microarray, 635 nm fluorescence scan, primary screen (AID 1110); details: higher = more signal
[14] = biological target: Calmodulin-1 (Homo sapiens) (UniProt P0DP23); assay: small molecules binding calmodulin-1 with EGTA – biochemical, small-molecule microarray, Cy5-labelled CALM1, profiling panel (AID 1111); details: Cy5-CALM1 binding fluorescence, higher = more signal;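 also: labelled calmodulin applied in Tris saline Tween buffer holding calcium plus EGTA and DTT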
[15] = biological target: Calmodulin-1 (Homo sapiens) (UniProt P0DP23); assay: small molecules binding Ca-loaded calmodulin-1 – biochemical, small-molecule microarray, Cy5-labelled CALM1, plus calcium, artefact control for SMM control-protein annotation, profiling panel (AID 1112); details: Cy5-CALM1 binding fluorescence, higher = more signal;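 also: score merges spot fluorescence with signal to noise from triplicate slides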
[16] = probe aWnt5a binding to arrayed compounds – biochemical, biotinylated probe, 635/667 nm fluorescence, primary screen (AID 1113); details: small-molecule microarray, higher = more signal;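 also: score merges 667 nm fluorescence intensity with signal-to-noise per printed feature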
[17] = probe aShh binding to arrayed compounds – biochemical, biotinylated probe, 635/667 nm fluorescence, primary screen (AID 1114); details: small-molecule microarray, higher = more signal;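 also: probe is biotin-labelled aShh protein from a stem cell growth factor screen; measures binding of labelled protein to compounds printed on the slide; score merges feature fluorescence at 667 nm with signal-to-noise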
[18] = probe aNog binding to arrayed compounds – biochemical, biotinylated probe, 635/667 nm fluorescence, primary screen (AID 1115); details: small-molecule microarray, higher = more signal;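 also: probe is biotinylated aNog protein used at 0.15 µg/mL for 1 h at 4 C; z-score combines 667 nm fluorescence of each spot with its signal to noise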
[19] = biological target: Torsin-1A-interacting protein 1 (Homo sapiens) (UniProt Q5JTV8); assay: compound microarray binding of lysate hLAP1 – cell lysate, small-molecule microarray, COS7 lysate, 635/667 nm fluorescence, primary screen (AID 1116); details: 635 nm fluorescence, higher = more signal
[20] = biological target: Alpha-bungarotoxin (Bungarus multicinctus) (UniProt P60615); assay: compounds binding labelled alpha-BTX control protein – biochemical, small-molecule microarray, Alexa647 label, 635/667 nm fluorescence, artefact control for SMM control protein annotation, profiling panel (AID 1117); details: alpha-BTX-A647 binding fluorescence, higher = more signal
Alpha-bungarotoxin (Bungarus multicinctus), sequence (P60615 whole entry, looked up): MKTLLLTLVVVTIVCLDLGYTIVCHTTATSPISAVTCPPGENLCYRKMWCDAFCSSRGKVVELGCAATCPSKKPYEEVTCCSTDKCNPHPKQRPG

Fibroblast growth factor 10 (Homo sapiens), sequence (O15520 whole entry, looked up): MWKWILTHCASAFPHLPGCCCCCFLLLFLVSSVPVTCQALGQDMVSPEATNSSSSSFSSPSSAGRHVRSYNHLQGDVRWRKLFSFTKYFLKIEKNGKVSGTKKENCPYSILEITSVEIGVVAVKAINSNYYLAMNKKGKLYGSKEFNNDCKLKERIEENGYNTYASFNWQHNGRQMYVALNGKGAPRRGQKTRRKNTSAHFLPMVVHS
Torsin-1A-interacting protein 1 (Homo sapiens), sequence (Q5JTV8 whole entry, looked up): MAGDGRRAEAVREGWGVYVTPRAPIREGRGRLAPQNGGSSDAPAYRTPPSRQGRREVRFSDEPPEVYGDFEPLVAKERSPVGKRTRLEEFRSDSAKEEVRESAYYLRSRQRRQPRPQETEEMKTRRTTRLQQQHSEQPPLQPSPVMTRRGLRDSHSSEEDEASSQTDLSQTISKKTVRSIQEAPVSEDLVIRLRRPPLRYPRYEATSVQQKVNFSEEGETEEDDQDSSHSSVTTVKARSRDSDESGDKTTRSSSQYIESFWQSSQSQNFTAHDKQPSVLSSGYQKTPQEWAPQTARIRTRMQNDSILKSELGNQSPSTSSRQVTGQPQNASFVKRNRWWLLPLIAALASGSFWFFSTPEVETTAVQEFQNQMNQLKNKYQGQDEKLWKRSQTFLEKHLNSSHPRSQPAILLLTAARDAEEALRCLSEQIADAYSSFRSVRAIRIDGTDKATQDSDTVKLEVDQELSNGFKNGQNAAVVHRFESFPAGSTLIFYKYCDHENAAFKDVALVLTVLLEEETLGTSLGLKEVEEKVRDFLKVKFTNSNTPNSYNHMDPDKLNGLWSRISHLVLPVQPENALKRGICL
Left-right determination factor 2 (Homo sapiens), sequence (O00292 whole entry, looked up): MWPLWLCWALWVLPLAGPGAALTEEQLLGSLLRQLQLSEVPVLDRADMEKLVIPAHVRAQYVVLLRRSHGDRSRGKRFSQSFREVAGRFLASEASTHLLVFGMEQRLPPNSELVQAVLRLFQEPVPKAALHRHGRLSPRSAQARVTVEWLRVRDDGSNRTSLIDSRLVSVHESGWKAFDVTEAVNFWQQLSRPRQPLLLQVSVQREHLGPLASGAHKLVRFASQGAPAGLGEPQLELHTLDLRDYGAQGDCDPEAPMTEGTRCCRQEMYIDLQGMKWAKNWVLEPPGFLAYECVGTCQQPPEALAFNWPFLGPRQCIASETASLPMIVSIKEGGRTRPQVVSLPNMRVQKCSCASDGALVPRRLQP
Follistatin-related protein 3 (Homo sapiens), sequence (O95633 whole entry, looked up): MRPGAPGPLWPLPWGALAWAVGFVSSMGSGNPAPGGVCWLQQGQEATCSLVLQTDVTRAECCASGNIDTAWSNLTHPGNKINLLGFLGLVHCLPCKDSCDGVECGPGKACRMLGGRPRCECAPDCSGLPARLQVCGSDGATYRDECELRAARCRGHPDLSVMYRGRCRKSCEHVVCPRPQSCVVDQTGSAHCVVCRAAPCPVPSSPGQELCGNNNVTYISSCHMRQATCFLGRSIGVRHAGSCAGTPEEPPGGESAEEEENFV
Dickkopf-related protein 1 (Homo sapiens), sequence (O94907 whole entry, looked up): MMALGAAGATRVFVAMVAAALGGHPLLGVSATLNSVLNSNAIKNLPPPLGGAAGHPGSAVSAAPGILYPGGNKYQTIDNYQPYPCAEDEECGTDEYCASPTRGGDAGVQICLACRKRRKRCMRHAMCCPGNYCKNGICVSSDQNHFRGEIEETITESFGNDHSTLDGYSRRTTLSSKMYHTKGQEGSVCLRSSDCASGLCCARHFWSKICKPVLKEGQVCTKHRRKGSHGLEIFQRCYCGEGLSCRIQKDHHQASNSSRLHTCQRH
Epidermal growth factor receptor (Homo sapiens), sequence (P00533 whole entry, looked up): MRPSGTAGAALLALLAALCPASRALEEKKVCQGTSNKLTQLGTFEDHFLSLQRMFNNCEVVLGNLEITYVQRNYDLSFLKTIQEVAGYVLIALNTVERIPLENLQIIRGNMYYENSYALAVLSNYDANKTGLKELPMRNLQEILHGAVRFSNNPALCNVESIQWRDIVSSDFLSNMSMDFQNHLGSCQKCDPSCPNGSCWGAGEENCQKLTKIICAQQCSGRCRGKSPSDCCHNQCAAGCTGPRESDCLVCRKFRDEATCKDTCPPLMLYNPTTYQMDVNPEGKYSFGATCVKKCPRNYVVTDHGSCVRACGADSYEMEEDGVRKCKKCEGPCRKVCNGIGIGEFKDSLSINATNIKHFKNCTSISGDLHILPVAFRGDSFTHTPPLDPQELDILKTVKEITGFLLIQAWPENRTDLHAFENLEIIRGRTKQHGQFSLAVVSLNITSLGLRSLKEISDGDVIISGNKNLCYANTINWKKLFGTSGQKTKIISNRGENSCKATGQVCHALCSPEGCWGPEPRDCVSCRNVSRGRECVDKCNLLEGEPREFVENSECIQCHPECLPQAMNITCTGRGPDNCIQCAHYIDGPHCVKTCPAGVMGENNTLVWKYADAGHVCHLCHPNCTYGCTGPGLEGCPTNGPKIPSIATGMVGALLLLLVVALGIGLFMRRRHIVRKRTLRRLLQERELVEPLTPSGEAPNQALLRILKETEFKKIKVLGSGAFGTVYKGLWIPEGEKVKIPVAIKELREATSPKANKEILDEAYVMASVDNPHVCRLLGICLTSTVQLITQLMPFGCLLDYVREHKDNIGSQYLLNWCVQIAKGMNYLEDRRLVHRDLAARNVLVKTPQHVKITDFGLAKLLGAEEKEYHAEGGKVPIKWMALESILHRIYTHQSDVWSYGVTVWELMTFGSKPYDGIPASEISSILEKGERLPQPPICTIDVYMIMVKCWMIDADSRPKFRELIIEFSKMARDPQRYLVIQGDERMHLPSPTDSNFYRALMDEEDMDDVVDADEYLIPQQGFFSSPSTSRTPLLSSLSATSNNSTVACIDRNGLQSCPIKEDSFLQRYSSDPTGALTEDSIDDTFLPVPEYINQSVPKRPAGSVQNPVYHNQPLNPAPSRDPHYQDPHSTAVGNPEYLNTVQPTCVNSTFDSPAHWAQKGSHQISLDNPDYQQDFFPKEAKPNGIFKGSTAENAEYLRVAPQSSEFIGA

Compound	composite z-score [1]	composite z-score [2]	composite z-score [3]	z-score [4]	composite z-score [5]	composite z-score [6]	composite z-score [7]	composite z-score [8]	composite z-score [9]	composite z-score [10]	composite z-score [11]	z-score [12]	composite z-score [13]	composite z-score [14]	composite z-score [15]	composite z-score [16]	composite z-score [17]	composite z-score [18]	composite z-score [19]	composite z-score [20]
COC(=O)CC=C[C@@H](C)[C@@H](C=NO[C@@H](C)c1cc(-c2c(C)cc(C)cc2C)no1)OC	-0.677	0.237	1.07	-1.2 (inactive)	-1.72	-1.19	-1.81	-1.67	-2.42	-0.2	-1.29	-0.378	-0.627	-0.908	-1.48	-0.295	-0.2	0.531	-1.75	-1.11
CCOC(=O)[C@H](CC(C)C)NC(=O)CCC1CC(OC(=O)NCc2cccc3ccccc23)CC2(CCCC(COC(=O)NCCc3ccccc3OC)O2)O1 (stereo not given in full)	0.766	-0.141	-0.39	-0.139 (inactive)	1	1.03	0.387	0.866	0.555	0.182	1.38	-1.24	0.488	1.3	0.371	-0.124	-0.214	-0.335	0.607	0.588
COc1ccccc1CN1C(=O)c2ccccc2[C@@]2(Cc3ccccc3N(C(C)C)C2=O)[C@@H]1c1ccc(CO)cc1	0.139	-0.119	0.414	-0.938 (inactive)	-0.194	-0.467	-0.418	-0.119	-0.39	0.602	-0.0853	-0.318	-0.88	-0.37	-0.772	-0.12	-0.0553	0.005	-0.509	1.12
CCOC(=O)[C@H](Cc1ccccc1)NC(=O)CCC1CC(OC(=O)NCc2ccc3c(c2)OCO3)CC2(CCCC(COC(=O)NCC3CCCCC3)O2)O1 (stereo not given in full)	0.599	-0.151	-0.5	-0.481 (inactive)	0.802	1.27	0.44	1.05	0.655	-0.0031	1.31	-0.443	0.617	0.433	-0.135	-0.0179	-0.299	-0.167	0.517	0.629
CC(C)(C)N1C(=O)[C@H]2[C@H]3[C@H](O)[C@H](O)CC(=NOCc4ccccc4)[C@@H]3CC[C@H]2C1=O	0.616	-0.192	0.24	-1.07 (inactive)	0.97	0.535	0.455	0.988	1.59	0.528	0.093	0.656	1.08	-0.266	-0.717	-0.0194	-0.0146	-0.352	0.593	1.19
CC(C)[C@@H](OCc1ccccc1)[C@H](C)C=NOC[C@@H](C)[C@H](OCc1ccccc1)C(C)C	0.556	-0.319	-0.552	0.741 (inactive)	0.5	-0.076	0.363	0.303	0.429	-0.0094	0.255	-0.534	0.885	0.148	-0.546	-0.101	-0.0685	-0.132	0.0528	0.312
O=C1CCCC=C1C(O)CCOCc1ccccc1 (stereo not given)	0.265	-0.229	-0.513	0.322 (inactive)	0.154	-0.391	0.255	-0.0207	0.428	0.13	-0.649	0.939	0.408	-0.314	-0.605	-0.0735	-0.209	-0.0236	0.266	0.129
Cn1c(=O)n2n(c1=O)[C@H]1[C@H](O)[C@@H]3O[C@@H]3C(=NOC[C@@H](O)COCc3ccco3)[C@H]1CC2	0.608	-0.198	-0.505	-0.695 (inactive)	0.131	0.698	0.475	0.541	0.0999	0.0409	0.499	0.481	0.83	0.132	-0.844	-0.216	-0.468	0.964	0.314	0.318
C=CC[C@@H]1C=C[C@H](ON=C2c3cc(OC)ccc3O[C@H](c3cccc(OC)c3)[C@H]2O)[C@@H](CO)O1	0.0678	-0.403	-0.626	-0.766 (inactive)	0.0385	-0.325	0.379	0.0069	0.26	-0.0002	-0.208	-0.892	0.194	-0.569	-0.319	-0.175	-0.288	0.151	-0.103	1.42
CCOC(=O)CCN1C(=O)[C@H]2[C@H]3[C@H](O)[C@H](O)CC(=NOC[C@@H](O)COCc4ccco4)[C@H]3CC[C@H]2C1=O	0.413	0.0262	-0.5	-1.12 (inactive)	0.449	0.596	0.328	0.608	0.433	0.0553	1.11	-2.99	0.622	-0.039	-0.438	-0.152	-0.0769	-0.0446	0.0386	0.351
O=C1CCCC2OC12C(O)CCc1ccccc1 (stereo not given)	-0.2	-0.45	-0.503	0.00999 (inactive)	0.558	0.263	0.548	0.495	0.372	0.399	-0.118	-0.862	0.585	-0.429	-0.552	0.0516	-0.206	-0.175	0.0788	0.176
